Test results: PubChem BioAssay AID1159580 (chemical genetic matrix, 2015)
In all, about 5,500 compounds went through this assay and about 2,000 (36%) were called active. Roughly 18% stayed inconclusive and do not appear here. No stated cut-off is given here; in the data, active means normalized growth mostly below about 0.91 (no sharp cut-off); inconclusive means no clear call, values can overlap the other calls; inactive means mostly above about 0.92. Some of the results follow.

Assay: chemical genetic growth profiling, strain panel (AID 1159580);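 further: tested at 20 µM; growth read once vehicle control cultures reached saturation at 30 °C; 1 = growth at the plate median or of vehicle wells; lower values mean less growth of the strain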
Conditions: growth OD

Measured: normalized growth

CCCC(C)C1(CC)C(=O)NC(=O)NC1=O (configuration not stated)
inactive: S. cerevisiae deletion strains, locus YJR075W, strain HOC1, active compounds read low 1.04 | S. cerevisiae deletion strains, locus YKL009W, strain mrt4, active compounds read low 1.03 | S. cerevisiae deletion strains, locus YKL068W, active compounds read low 1.01 | S. cerevisiae deletion strains, locus YKL085W, strain MDH1 (second series), active compounds read low 1.02 | S. cerevisiae deletion strains, locus YKL085W, strain MDH1, active compounds read low 1.02 | S. cerevisiae deletion strains, locus YKL160W, strain elf1, active compounds read low 1 | S. cerevisiae deletion strains, locus YKL190W, strain CNB1, active compounds read low 1.02 | S. cerevisiae deletion strains, locus YKR001C, strain vps1, active compounds read low 1.03 | S. cerevisiae deletion strains, locus YKR026C, strain gcn3, active compounds read low 0.998 | S. cerevisiae deletion strains, locus YKR091W, strain srl3, active compounds read low 1 | S. cerevisiae deletion strains, locus YLL001W, strain dnm1, active compounds read low 0.994 | S. cerevisiae deletion strains, locus YLL026W, active compounds read low 1 | S. cerevisiae deletion strains, locus YLL041C, strain sdh2, active compounds read low 1 | S. cerevisiae deletion strains, locus YLR027C, strain aat2, active compounds read low 0.998 | S. cerevisiae deletion strains, locus YLR039C, strain RIC1, active compounds read low 1.1 | S. cerevisiae deletion strains, locus YLR058C, strain SHM2, active compounds read low 1.01 | S. cerevisiae deletion strains, locus YLR102C, strain apc9, active compounds read low 1.02 | S. cerevisiae deletion strains, locus YLR113W, strain HOG1, active compounds read low 0.985 | S. cerevisiae deletion strains, locus YLR221C, strain rsa3, active compounds read low 1 | S. cerevisiae deletion strains, locus YLR258W, strain gsy2, active compounds read low 1 | S. cerevisiae deletion strains, locus YLR262C, strain YPT6 (second series), active compounds read low 1.02 | S. cerevisiae deletion strains, locus YLR262C, strain YPT6, active compounds read low 1.11 | S. cerevisiae deletion strains, locus YLR268W, strain sec22, active compounds read low 1.01 | S. cerevisiae deletion strains, locus YLR320W, strain mms22, active compounds read low 1.01 | S. cerevisiae deletion strains, locus YLR330W, strain CHS5, active compounds read low 1.01 | S. cerevisiae deletion strains, locus YLR342W, strain FKS1 (second series), active compounds read low 1.04 | S. cerevisiae deletion strains, locus YLR342W, strain FKS1, active compounds read low 1 | S. cerevisiae deletion strains, locus YLR357W, strain rsc2, active compounds read low 0.984 | S. cerevisiae deletion strains, locus YLR370C, strain arc18, active compounds read low 1 | S. cerevisiae deletion strains, locus YLR371W, strain rom2, active compounds read low 1.02 | S. cerevisiae deletion strains, locus YLR384C, strain iki3, active compounds read low 0.996 | S. cerevisiae deletion strains, locus YLR418C, strain cdc73, active compounds read low 1.05 | S. cerevisiae deletion strains, locus YML016C, strain PPZ1, active compounds read low 1.01 | S. cerevisiae deletion strains, locus YML032C, strain rad52, active compounds read low 1.02 | S. cerevisiae deletion strains, locus YML120C, strain ndi1, active compounds read low 1.02 | S. cerevisiae deletion strains, locus YML124C, strain tub3, active compounds read low 1.02 | S. cerevisiae deletion strains, locus YMR058W, strain fet3, active compounds read low 1.01 | S. cerevisiae deletion strains, locus YMR078C, strain ctf18, active compounds read low 1.02 | S. cerevisiae deletion strains, locus YMR125W, strain sto1, active compounds read low 0.996 | S. cerevisiae deletion strains, locus YMR129W, active compounds read low 0.997 | S. cerevisiae deletion strains, locus YMR205C, strain PFK2, active compounds read low 0.992 | S. cerevisiae deletion strains, locus YMR223W, strain ubp8, active compounds read low 1.04 | S. cerevisiae deletion strains, locus YMR231W, strain pep5, active compounds read low 1 | S. cerevisiae deletion strains, locus YMR263W, strain SAP30, active compounds read low 1.02 | S. cerevisiae deletion strains, locus YMR307W, strain GAS1, active compounds read low 1.12 | S. cerevisiae deletion strains, locus YNL067W, strain RPL9B, active compounds read low 1.01 | S. cerevisiae deletion strains, locus YNL071W, strain lat1, active compounds read low 1.01 | S. cerevisiae deletion strains, locus YNL128W, strain TEP1, active compounds read low 1.02 | S. cerevisiae deletion strains, locus YNL153C, strain GIM3, active compounds read low 1 | S. cerevisiae deletion strains, locus YNL183C, strain NPR1, active compounds read low 0.922 | S. cerevisiae deletion strains, locus YNL209W, strain ssb2, active compounds read low 1 | S. cerevisiae deletion strains, locus YNL233W, strain BNI4, active compounds read low 1.01 | S. cerevisiae deletion strains, locus YNL248C, strain rpa49, active compounds read low 1 | S. cerevisiae deletion strains, locus YNL250W, strain rad50, active compounds read low 1.02 | S. cerevisiae deletion strains, locus YNL271C, strain bni1, active compounds read low 1.03 | S. cerevisiae deletion strains, locus YNL298W, strain CLA4, active compounds read low 1.03 | S. cerevisiae deletion strains, locus YNL307C, strain MCK1, active compounds read low 1.03 | S. cerevisiae deletion strains, locus YNL322C, strain KRE1 (second series), active compounds read low 0.997 | S. cerevisiae deletion strains, locus YNL322C, strain KRE1, active compounds read low 1.01 | S. cerevisiae deletion strains, locus YNR049C, strain mso1, active compounds read low 0.998 | S. cerevisiae deletion strains, locus YNR052C, strain pop2, active compounds read low 1.02 | S. cerevisiae deletion strains, locus YOL006C, strain TOP1, active compounds read low 1.07 | S. cerevisiae deletion strains, locus YOL012C, strain htz1 1.23 | S. cerevisiae deletion strains, locus YOL147C, strain pex11, active compounds read low 1 | S. cerevisiae deletion strains, locus YOR001W, strain rrp6, active compounds read low 0.999 | S. cerevisiae deletion strains, locus YOR061W, strain CKA2, active compounds read low 1.02 | S. cerevisiae deletion strains, locus YOR069W, strain VPS5, active compounds read low 1.01 | S. cerevisiae deletion strains, locus YOR070C, strain gyp1, active compounds read low 1 | S. cerevisiae deletion strains, locus YOR080W, strain dia2, active compounds read low 0.998 | S. cerevisiae deletion strains, locus YOR083W, strain WHI5, active compounds read low 1.01 | S. cerevisiae deletion strains, locus YOR106W, strain vam3, active compounds read low 1.02 | S. cerevisiae deletion strains, locus YOR136W, strain idh2, active compounds read low 1.02 | S. cerevisiae deletion strains, locus YOR144C, strain elg1, active compounds read low 1.01 | S. cerevisiae deletion strains, locus YOR184W, strain ser1, active compounds read low 1.06 | S. cerevisiae deletion strains, locus YOR231W, strain MKK1, active compounds read low 0.996 | S. cerevisiae deletion strains, locus YOR265W, strain rbl2, active compounds read low 1 | S. cerevisiae deletion strains, locus YOR270C, strain vph1, active compounds read low 1.01 | S. cerevisiae deletion strains, locus YOR290C, strain snf2, active compounds read low 1.02 | S. cerevisiae deletion strains, locus YOR316C, strain cot1, active compounds read low 1.03 | S. cerevisiae deletion strains, locus YPL051W, strain arl3, active compounds read low 1.01 | S. cerevisiae deletion strains, locus YPL055C, strain LGE1, active compounds read low 1.04 | S. cerevisiae deletion strains, locus YPL078C, strain atp4, active compounds read low 0.999 | S. cerevisiae deletion strains, locus YPL106C, strain sse1, active compounds read low 0.996 | S. cerevisiae deletion strains, locus YPL240C, strain hsp82, active compounds read low 1.02 | S. cerevisiae deletion strains, locus YPL241C, strain CIN2, active compounds read low 1.01 | S. cerevisiae deletion strains, locus YPL256C, strain CLN2, active compounds read low 0.981 | S. cerevisiae deletion strains, locus YPR119W, strain clb2, active compounds read low 1.01 | S. cerevisiae deletion strains, locus YPR141C, strain kar3, active compounds read low 1.02 | S. cerevisiae deletion strains, locus YPR163C, strain tif3, active compounds read low 1.01 | S. cerevisiae deletion strains, locus YPR167C, strain met16, active compounds read low 1.02 | S. cerevisiae deletion strains, strain wtn01, active compounds read low 1.02 | S. cerevisiae strains, strain wild type, active compounds read low 1.01
